Screens deposited in PubChem by several laboratories.
Hits are enriched below; roughly 1.3% of the tested compounds scored in any of these assays.
B2AR ag = activates human beta-2 adrenergic receptor causing internalization; AID 504454; Am2.2-beta2AR cells, FAP receptor internalization, flow cytometry; response, % (concentration not given with the values); actives 0.43% (n = 340,000);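 active = response above a set limit, near 3 SD of response in nonfluorescent compounds, cut at about 42% in these data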
VLA-4 inh = inhibition in a human VLA-4 binding assay; actives 0.2% (n = 330,000); VLA-4 expressing cells, ligand binding flow cytometry; inhibition, % (about 7 µM as worked out from the volumes in the protocol); in the data active = inhibition above about 50%
Bfl-1 A1 inh = inhibitors of the anti-apoptotic protein A1, read as caspase activation. MEF A1-2A-BIM cells, Caspase-Glo 3/7 luminescence, 3 h; percent of clofoctol response, vehicle zero. caspase activation, % (test concentration not listed). actives 0.066% (n = 330,000). AID 2462;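 active = over half of replicate activation scores above 10%, or exactly half above 10 with the replicate mean above 10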
GRK2 inh = human GRK2 inhibition via aptamer displacement. P25098. bead flow cytometry, FAM-aptamer displacement from GRK2. inhibition of aptamer binding, % at 10 µM. actives 0.59% (n = 330,000);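 active = inhibition of aptamer binding above 40%, roughly 3 SD of noise, on plates passing a quality check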;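 also: median bead fluorescence of bound FAM aptamer so fluorescent compounds give negative values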
NTR1 ag = NTR1 (human) agonism; actives 0.17% (n = 330,000); activation, % at 20 µM; P30989; NTR1-U2OS beta-arrestin-GFP spot imaging, agonist mode;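 active = activation at or above 40% of the spot to cytoplasm intensity ratio, with at least 20 cells analyzed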
Target sequence (P30989 whole entry, looked up): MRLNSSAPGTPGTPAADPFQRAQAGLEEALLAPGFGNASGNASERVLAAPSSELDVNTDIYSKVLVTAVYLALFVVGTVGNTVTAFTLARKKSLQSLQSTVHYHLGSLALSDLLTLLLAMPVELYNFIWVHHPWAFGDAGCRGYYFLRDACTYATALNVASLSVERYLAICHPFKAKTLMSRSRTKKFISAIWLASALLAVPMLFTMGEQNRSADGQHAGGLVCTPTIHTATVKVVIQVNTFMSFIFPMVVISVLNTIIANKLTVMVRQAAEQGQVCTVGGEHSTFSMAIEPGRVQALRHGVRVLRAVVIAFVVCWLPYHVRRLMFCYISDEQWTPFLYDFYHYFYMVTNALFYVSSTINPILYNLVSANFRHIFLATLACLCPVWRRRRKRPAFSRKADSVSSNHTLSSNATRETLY
VLA-4 mod pick = human VLA-4 allosteric modulation in cherry picked compounds; shares compounds with VLA-4 inh; U937 cells, HUTS-21 LIBS mAb binding, flow cytometry; LDV ligand present at threefold Kd; inhibition, % at 6.7 µM; actives 2% (n = 1,300); AID 2813; in the data active = inhibition above about 40%
Each line names hits and unclear results; the compound was inactive in the other large screens (follow-up assays come after a bar, where shown).

COc1ccc(CNC(=O)C(=O)c2cn(CC(=O)N3CCOCC3)c3ccccc23)cc1	none
COc1ccc(C(=O)NCC(=O)OCC(=O)c2c(C)[nH]c3ccccc23)cc1OC	none (no result: Bfl-1 A1 inh)
CC(=O)N1c2c(cc(Br)cc2S(=O)(=O)N2CCN(c3ccccc3F)CC2)CC1C (stereo unspecified)	none
CCCCCCCCOC(=O)c1ccc(N)cc1	VLA-4 inh 50 | VLA-4 mod pick inactive
CC(C)(CNC(=O)c1cccs1)N1CCOCC1	none
Cc1ccc(N(CC(=O)Nc2ccc(Br)c(C)c2)S(=O)(=O)c2c(C)[nH]c(=O)[nH]c2=O)cc1	none | VLA-4 mod pick inactive
COc1cc2c(cc1OC)C(c1ccc(Br)cc1)CC(=O)N2 (stereo unspecified)	none | VLA-4 mod pick inactive
O=C(CSc1nnc(Cc2cc(=O)[nH]c(=O)[nH]2)n1-c1ccccc1)N1CCCC1	none | VLA-4 mod pick inactive
COc1ccc(CNC(=O)C2CCN(S(C)(=O)=O)CC2)c(OC)c1	VLA-4 inh 53 | VLA-4 mod pick inactive
O=C(NCCCNc1ccc(C(F)(F)F)cc1[N+](=O)[O-])c1cc(F)c(F)cc1Cl	VLA-4 inh 94.2 | VLA-4 mod pick inactive
COc1ccc(-c2csc(Nc3ncccc3C)n2)cc1	VLA-4 inh 92 | VLA-4 mod pick inactive
COc1cccc(-c2cc(C(=O)N3CCN(Cc4ccc5c(c4)OCO5)CC3)on2)c1	VLA-4 inh 55.4 | VLA-4 mod pick inactive
CCOc1ccc(N(Cc2ccc(OC)c(OC)c2)C(=O)c2ccco2)cc1	VLA-4 inh 67.8 | VLA-4 mod pick inactive
c1cnc(N2CCN(c3nc4ccccc4n4cnnc34)CC2)nc1	none
Nc1ncnc(Nc2ccccc2)n1	VLA-4 inh 54.5 | VLA-4 mod pick inactive
COc1ccc(C)cc1NC(=O)Cn1c(=O)oc2ccccc21	none | VLA-4 mod pick inactive
O=C(CSc1ncccn1)NCC1CCCO1 (stereo unspecified)	none
O=C(Nc1cccc(S(=O)(=O)NCc2ccco2)c1)c1cccc(Cl)c1	none
Clc1ccc(CSc2nncn2-c2ccccn2)cc1	VLA-4 inh 60 | VLA-4 mod pick inactive
CCn1c(/C=N/Nc2ccc(C(=O)O)cc2)nc2ccccc21	none | VLA-4 mod pick inactive
COc1ccc(S(=O)(=O)N2CCOCC2)cc1NC(=O)CSc1nnc2n1CCCCC2	none
CCOc1cnn(-c2ccccc2)c(=O)c1Cl	none | VLA-4 mod pick inactive
COc1ccc(Cl)cc1NC(=O)CCn1c(=O)oc2ccccc21	none
COc1ccc(-n2nc(C(=O)NCC(=O)NC(C)C)c3ccccc3c2=O)c(OC)c1	none
Nc1c(N2CCCC2)cc(Cl)c2nonc12	none
CC1CC(C)CN(C(=O)c2ccc(C#N)cc2)C1 (stereo unspecified)	VLA-4 inh 60 | VLA-4 mod pick inactive
CCC(=NNC(=O)c1cccc(S(=O)(=O)N2CCOCC2)c1)c1ccccc1	VLA-4 inh 49.7 | VLA-4 mod pick inactive
Cc1cccc2c(=O)n3c(cc12)-c1[nH]c2ccccc2c1CC3	none (no result: VLA-4 inh, Bfl-1 A1 inh, GRK2 inh, NTR1 ag)
CCOC(=O)N1CCN(Cc2nc3cc(NC(=O)CC(C)C)ccc3n2CC)CC1	VLA-4 inh 51.0 | VLA-4 mod pick inactive
N#Cc1c(SCC(=O)O)nc(-c2ccccc2)c2c1CCCC2	VLA-4 inh 94 | VLA-4 mod pick inactive
CC1Cc2ccccc2N1c1ncnc(N)c1[N+](=O)[O-] (stereo unspecified)	VLA-4 inh 52.6 | VLA-4 mod pick inactive
Cc1cc(/C=N\NC(=O)c2cccs2)c(C)n1-c1ccc2ncccc2c1	VLA-4 inh 93 | VLA-4 mod pick inactive
O=C(COC(=O)c1ccc(O)cc1)NCCC1=CCCCC1	VLA-4 inh 60.7 | VLA-4 mod pick inactive
CCCCC[C@@H]1C=C(C(=O)O)[C@H](c2ccc(Br)cc2)N1S(=O)(=O)c1ccc(C)cc1	none (no result: Bfl-1 A1 inh) | VLA-4 mod pick inactive
CC(C)(C)NC(=O)C(=O)N/N=C/c1ccc(Br)cc1	none
CCOC(=O)c1ccc(NC(=S)N2CCN(C(=O)C3CCCO3)CC2)cc1 (stereo unspecified)	none
Cc1ccc(C(=O)N2CC(C)CC(C)C2)cc1NC1=NC2CS(=O)(=O)CC2S1 (stereo unspecified)	none | VLA-4 mod pick inactive
O=C(Nc1ccc(Cl)cc1)OCc1cncs1	none | VLA-4 mod pick inactive
Cc1cc(C)c(C#N)c(Oc2ccc(O)cc2)n1	none
Cc1ccc(Cl)cc1N(CC(=O)NCc1ccc2c(c1)OCO2)S(C)(=O)=O	none
O=C(NC1(C(=O)O)CCCC1)c1ccccc1	none (no result: VLA-4 inh, Bfl-1 A1 inh, GRK2 inh, NTR1 ag)
CCc1ccc(C2C3=C(CC(C)(C)CC3=O)Nc3c2c(=O)[nH]c2nc(C)nn32)cc1 (stereo unspecified)	VLA-4 inh 57.0, Bfl-1 A1 inh 6.1 | VLA-4 mod pick inactive
CCn1c(CNC(=O)c2ccco2)nnc1SCC(=O)c1ccc(F)cc1	none
CCCC(=O)Nc1cccc(Oc2nc(C)cc(C)c2C#N)c1	VLA-4 inh 88.9 | VLA-4 mod pick inactive
CCCC[C@@H]1C=C(C(=O)O)[C@H](c2ccc3c(c2)OCO3)N1S(=O)(=O)c1ccc(C)cc1	none | VLA-4 mod pick inactive
CCN1CCN(CC(O)COc2ccc(C)c(C)c2)CC1 (stereo unspecified)	VLA-4 inh 92 | VLA-4 mod pick inactive
CCOc1ccc(S(=O)(=O)Nc2ccccc2C(=O)N(C)C2CCN(C)CC2)cc1	VLA-4 inh 50 | VLA-4 mod pick inactive
O=C(C[C@H]1C/C=C\CC[C@H](Cc2ccc(F)cc2)C(=O)OC[C@@H](Cc2c[nH]c3ccccc23)NC1=O)NCCO	none
COc1ccc(CNCCNC(=O)c2cccs2)cc1OC	VLA-4 inh 65 | VLA-4 mod pick inactive
O=C(c1cc(-c2cccs2)nc2ccccc12)N1CCN(S(=O)(=O)c2cccc(F)c2)CC1	VLA-4 inh 91 | VLA-4 mod pick inactive
CC(C)c1ccc(C2(C)NC(=O)N(CC(=O)N3CCN(C(=O)c4cccs4)CC3)C2=O)cc1 (stereo unspecified)	none
COc1ccccc1CCC(=O)Nc1cccc(S(=O)(=O)N2CCOCC2)c1	none
CCOc1ccc(N(CC(=O)Nc2ccc(C)c(Cl)c2)S(C)(=O)=O)cc1	none
C[C@@H]1[C@@H](Sc2ccccc2)CC(=O)O[C@@H]1c1ccc(-c2ccccc2)cc1	none
Fc1ccc(NC(=S)Nc2nccs2)cc1	none
